Experimental data from ChEMBL document CHEMBL4513146, “CO-ADD screening of Karazin Kharkiv National University (Ukraine) compounds”.
Results with a measured potency or affinity are listed apart.

How the values were obtained:
Klebsiella pneumoniae = settings: Concentration 32 ug.mL-1;; ASSAY_TEST Inhibition of Bacterial Growth; detection method Absorption (OD600); MEDIA CAMHB; plate type 384well; NBS; CORNING #3640; time 18 hr
Candida albicans = settings: Concentration 32 ug.mL-1; ASSAY_TEST Inhibition of Fungal Growth; detection method Absorption (OD530)
Cryptococcus neoformans = settings: Concentration 32 ug.mL-1; ASSAY_TEST Inhibition of Fungal Growth; detection method Resazurin; Absorption (OD600-OD570); plate type 384well; NBS; CORNING #3640

Structure (SMILES) | Inhibition (Klebsiella pneumoniae) | Inhibition (Candida albicans) | Inhibition (Cryptococcus neoformans)
COc1cccc(-n2ccn3c(SCC(=O)Nc4ccc(Cl)cc4)nnc3c2=O)c1 | 5.48% | 2.88% | -10.21%
Cc1nnc2ccc(S(=O)(=O)N(Cc3ccccc3)c3ccc(Cl)cc3)cn12 | 0.23% | -0.42% | -6.05%
COc1cc(NC(=O)C(C)Sc2nnc3c(=O)n(-c4cccc(OC)c4)ccn23)cc(OC)c1 (stereo not given) | 2.2% | -0.84% | -10.32%
CCOc1ccc(N(Cc2ccc(F)cc2)S(=O)(=O)c2ccc3nncn3c2)cc1 | 4.23% | 3.15% | -3.72%
O=C(Cn1nc2c3cc(-c4ccc(Cl)cc4)nn3ccn2c1=O)Nc1ccc(F)cc1 | 10.41% | 1.82% | -10.24%
COc1cccc(NC(=O)Cn2c(=O)c3nnc(C(C)C)n3c3ccccc32)c1 | 16.14% | 3.17% | -13.4%
COc1ccccc1CNC(=O)Cn1nc2c(N3CCSCC3)nccn2c1=O | 3.04% | 3.29% | -6.25%
CCc1ccccc1Sc1nccn2c(=O)n(CC(=O)Nc3cccc(Br)c3)nc12 | 8.38% | 2.9% | -6.91%
COc1ccc(CNC(=O)Cn2nc3c(Oc4cccc(C)c4C)nccn3c2=O)cc1 | 3.56% | -0.71% | -3.17%
Cc1nnc2ccc(S(=O)(=O)N(Cc3ccccc3F)c3cccc(F)c3)cn12 | 4.31% | 10.13% | -4.32%
O=C(Cn1nc2c3cc(-c4ccc(F)cc4)nn3ccn2c1=O)Nc1ccccc1 | 5.09% | 9.56% | -11.97%
O=c1n(Cc2ccc3c(c2)OCO3)nc2c(S(=O)(=O)N3CCCCC3)cccn12 | 10.73% | 3.52% | -6.79%
Cc1nnc2ccc(S(=O)(=O)N(Cc3cccc(F)c3)c3ccc(F)c(F)c3)cn12 | 2.49% | 1.97% | -11.8%
Cc1ccc(-c2cc3c4nn(CC(=O)Nc5ccccc5Br)c(=O)n4ccn3n2)cc1C | 18.24% | -0.22% | -11.06%
Cc1ccc(C)c(-c2cc3c4nnc(CCC(=O)NCCc5ccc(Cl)cc5)n4ccn3n2)c1 | 12.88% | 1.56% | -40.65%
O=C(CSc1nnc2c(=O)n(-c3ccccc3)ccn12)Nc1cccc(F)c1 | 2% | 7.33% | -21.7%
CCCc1nnc2c(=O)n(CC(=O)Nc3ccc4c(c3)OCCO4)c3ccccc3n12 | -1.14% | 4.16% | -31.27%
Cc1ccc(-c2cc3c4nn(CC(=O)NCc5ccccc5)c(=O)n4ccn3n2)cc1C | 9.36% | 4.46% | -12.84%
Cc1cccc(CN(c2cc(C)cc(C)c2)S(=O)(=O)c2cccn3c(C)nnc23)c1 | 4.64% | 1.12% | -10.57%
COC(=O)c1cccc(NC(=O)Cn2nc3ccc(-c4ccc(C)c(C)c4)nn3c2=O)c1 | 6.94% | 2% | -13.54%
Cc1nnc2c(S(=O)(=O)N(Cc3cc(F)cc(F)c3)c3cccc(F)c3)cccn12 | 4.57% | 6.53% | -8.02%
O=C(Cn1nc2ccc(-c3ccc(Cl)cc3)nn2c1=O)NC1CCCC1 | 16.69% | 1.09% | -13.05%
N#Cc1cccc(NC(=O)CSc2nnc3c4cc(-c5ccc(F)cc5)nn4ccn23)c1 | 16.47% | 16.76% | -30.63%
O=c1c2nnc(SCc3cccc(C(F)(F)F)c3)n2ccn1-c1ccc(Br)cc1 | 4% | 27.57% | -8.16%
Cc1ccc(-n2ccn3c(SCC(=O)Nc4ccc5c(c4)OCCO5)nnc3c2=O)cc1C | 9.68% | 0.14% | -6.74%
Cc1ccc(NC(=O)Cn2c(=O)c3nnc(C(C)C)n3c3ccccc32)cc1 | 2.07% | 1.19% | -10.22%
CCC(C)NC(=O)Cn1nc2n(Cc3cccs3)c(=O)c3sccc3n2c1=O (stereo not given) | 6.55% | 0.06% | -19.39%
Cc1cccc(NC(=O)Cn2nc3ccc(-c4ccc(Cl)cc4)nn3c2=O)c1 | 7.75% | 3.82% | -6.79%
COc1ccc(CNC(=O)Cn2nc3c(SC4CCCCC4)nccn3c2=O)cc1 | 14.45% | 17.79% | -15.36%
O=c1c2sccc2n2c(=O)n(Cc3c(F)cccc3Cl)nc2n1Cc1cccs1 | 11.77% | -0.79% | -29.08%
